Laboratory results published in PubChem BioAssay AID1159580 (chemical genetic matrix, 2015).
In all, about 5,500 compounds went through this assay and about 2,000 (36%) were called active. About 18% were inconclusive and are not listed. No stated cut-off is given here; in the data, active means normalized growth mostly below about 0.91 (no sharp cut-off); inconclusive means no clear call, values can overlap the other calls; inactive means mostly above about 0.92. This is one part of the list.

Test: chemical genetic growth profiling, strain panel (AID 1159580);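 further: tested at 20 µM; growth read once vehicle control cultures reached saturation at 30 °C; 1 = growth at the plate median or of vehicle wells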
Settings: growth OD
[1] = S. cerevisiae deletion strains, locus YAL013W, strain DEP1, stronger effect = lower value
[2] = S. cerevisiae deletion strains, locus YBR229C, strain ROT2, stronger effect = lower value
[3] = S. cerevisiae deletion strains, locus YDL101C, strain DUN1, stronger effect = lower value
[4] = S. cerevisiae deletion strains, locus YDR150W, strain NUM1, stronger effect = lower value
[5] = S. cerevisiae deletion strains, locus YEL061C, strain CIN8, stronger effect = lower value
[6] = S. cerevisiae deletion strains, locus YGR078C, strain PAC10, stronger effect = lower value
[7] = S. cerevisiae deletion strains, locus YGR229C, strain SMI1, stronger effect = lower value
[8] = S. cerevisiae deletion strains, locus YHR030C, strain SLT2, stronger effect = lower value
[9] = S. cerevisiae deletion strains, locus YHR087W, strain rtc3, stronger effect = lower value
[10] = S. cerevisiae deletion strains, locus YJR043C, strain POL32, stronger effect = lower value
[11] = S. cerevisiae deletion strains, locus YJR075W, strain HOC1, stronger effect = lower value
[12] = S. cerevisiae deletion strains, locus YLR039C, strain RIC1, stronger effect = lower value
[13] = S. cerevisiae deletion strains, locus YLR058C, strain SHM2 (second series), stronger effect = lower value
[14] = S. cerevisiae deletion strains, locus YLR085C, strain ARP6, stronger effect = lower value
[15] = S. cerevisiae deletion strains, locus YLR262C, strain YPT6, stronger effect = lower value
[16] = S. cerevisiae deletion strains, locus YML094W, strain GIM5, stronger effect = lower value
[17] = S. cerevisiae deletion strains, locus YMR219W, strain ESC1, stronger effect = lower value
[18] = S. cerevisiae deletion strains, locus YMR263W, strain SAP30, stronger effect = lower value
[19] = S. cerevisiae deletion strains, locus YNL153C, strain GIM3, stronger effect = lower value
[20] = S. cerevisiae deletion strains, locus YNL298W, strain CLA4 (second series), stronger effect = lower value
[21] = S. cerevisiae deletion strains, locus YNL322C, strain KRE1, stronger effect = lower value
[22] = S. cerevisiae deletion strains, locus YNR030W, strain Alg12, stronger effect = lower value
[23] = S. cerevisiae deletion strains, locus YPL055C, strain LGE1, stronger effect = lower value
[24] = S. cerevisiae deletion strains, locus YPL241C, strain CIN2, stronger effect = lower value
[25] = S. cerevisiae deletion strains, locus YPR135W, strain CTF4, stronger effect = lower value

Measured: normalized growth

FC(F)(F)c1ccc(Cl)c(NC(=S)NN=C2CCCCCC2)c1
active: [5] 0.89 | S. cerevisiae deletion strains, locus YKL190W, strain CNB1, stronger effect = lower value 0.891 | [12] 0.783 | [14] 0.741 | [20] 0.813 | S. cerevisiae deletion strains, locus YOL006C, strain TOP1, stronger effect = lower value 0.61
inactive: [1] 0.989 | [2] 0.977 | S. cerevisiae deletion strains, locus YCL061C, strain MRC1, stronger effect = lower value 1.01 | [3] 1.07 | [4] 1.04 | [6] 0.996 | [7] 0.948 | [8] 0.924 | [9] 0.956 | [10] 1.03 | [11] 1.02 | [13] 0.99 | [15] 0.883 | [16] 0.912 | [17] 0.984 | [18] 0.996 | [19] 1.02 | [21] 0.989 | [22] 0.895 | [23] 0.949 | [24] 0.969 | [25] 1

C=C1SC(Nc2cccc(C(F)(F)F)c2)=NC12CCCCC2
inactive: [1] 0.999 | [2] 1.01 | [3] 1.01 | S. cerevisiae deletion strains, locus YDL134C, strain PPH21, stronger effect = lower value 1.03 | [4] 0.987 | [5] 1.01 | [6] 0.986 | [7] 0.999 | [8] 0.955 | [9] 0.99 | [10] 1.01 | [11] 0.995 | [12] 0.958 | [13] 0.987 | [14] 1.03 | [15] 0.971 | [16] 1.02 | [17] 0.999 | [18] 0.982 | S. cerevisiae deletion strains, locus YMR307W, strain GAS1, stronger effect = lower value 0.937 | [19] 0.973 | [20] 0.985 | [21] 1.01 | [22] 1.01 | [23] 0.995 | [24] 1.01 | [25] 0.904 | S. cerevisiae strains, strain wild type, stronger effect = lower value 1

FC(F)(F)c1cccc(NC(=S)NN=C2CCCCCC2)c1
active: [8] 0.846 | S. cerevisiae deletion strains, locus YLR113W, strain HOG1, stronger effect = lower value 0.811 | S. cerevisiae deletion strains, locus YPL256C, strain CLN2, stronger effect = lower value 0.84
inactive: S. cerevisiae deletion strains, locus YAR019C, strain CDC15, stronger effect = lower value 0.978 | S. cerevisiae deletion strains, locus YBL105C, strain PKC1, stronger effect = lower value 0.983 | S. cerevisiae deletion strains, locus YBR135W, strain CKS1, stronger effect = lower value 0.994 | S. cerevisiae deletion strains, locus YBR136W, strain MEC1, stronger effect = lower value 0.987 | S. cerevisiae deletion strains, locus YBR160W, strain CDC28, stronger effect = lower value 0.991 | S. cerevisiae deletion strains, locus YDL017W, strain CDC7, stronger effect = lower value 0.983 | S. cerevisiae deletion strains, locus YDL028C, strain MPS1, stronger effect = lower value 0.997 | [3] 0.984 | S. cerevisiae deletion strains, locus YDL108W, strain KIN28, stronger effect = lower value 1 | S. cerevisiae deletion strains, locus YDL132W, strain cdc53, stronger effect = lower value 0.989 | S. cerevisiae deletion strains, locus YDL214C, strain PRR2, stronger effect = lower value 0.909 | S. cerevisiae deletion strains, locus YDR052C, strain DBF4, stronger effect = lower value 0.982 | S. cerevisiae deletion strains, locus YDR054C, strain cdc34, stronger effect = lower value 0.966 | S. cerevisiae deletion strains, locus YDR226W, strain ADK1, stronger effect = lower value 0.978 | S. cerevisiae deletion strains, locus YDR477W, strain SNF1, stronger effect = lower value 0.91 | S. cerevisiae deletion strains, locus YER123W, strain YCK3, stronger effect = lower value 0.831 | S. cerevisiae deletion strains, locus YER133W, strain GLC7, stronger effect = lower value 0.892 | S. cerevisiae deletion strains, locus YFL009W, strain cdc4, stronger effect = lower value 0.986 | S. cerevisiae deletion strains, locus YFL029C, strain CAK1, stronger effect = lower value 0.983 | S. cerevisiae deletion strains, locus YFR003C, strain YPI1, stronger effect = lower value 0.989 | S. cerevisiae deletion strains, locus YFR019W, strain FAB1, stronger effect = lower value 0.946 | S. cerevisiae deletion strains, locus YFR028C, strain CDC14, stronger effect = lower value 0.992 | S. cerevisiae deletion strains, locus YGR040W, strain KSS1, stronger effect = lower value 0.914 | S. cerevisiae deletion strains, locus YGR052W, strain FMP48, stronger effect = lower value 0.924 | S. cerevisiae deletion strains, locus YGR092W, strain DBF2, stronger effect = lower value 0.823 | S. cerevisiae deletion strains, locus YHR079C, strain IRE1, stronger effect = lower value 0.81 | S. cerevisiae deletion strains, locus YHR082C, strain KSP1, stronger effect = lower value 0.997 | S. cerevisiae deletion strains, locus YHR205W, strain SCH9, stronger effect = lower value 0.914 | S. cerevisiae deletion strains, locus YIL147C, strain SLN1, stronger effect = lower value 0.987 | S. cerevisiae deletion strains, locus YJL095W, strain BCK1, stronger effect = lower value 0.887 | S. cerevisiae deletion strains, locus YJL128C, strain PBS2, stronger effect = lower value 0.98 | S. cerevisiae deletion strains, locus YJL157C, strain FAR1, stronger effect = lower value 0.869 | S. cerevisiae deletion strains, locus YJR016C, strain ILV3, stronger effect = lower value 0.993 | S. cerevisiae deletion strains, locus YJR066W, strain TOR1 (second series), stronger effect = lower value 0.827 | S. cerevisiae deletion strains, locus YJR066W, strain TOR1, stronger effect = lower value 0.907 | S. cerevisiae deletion strains, locus YKL048C, strain ELM1, stronger effect = lower value 0.949 | S. cerevisiae deletion strains, locus YKL067W, strain YNK1, stronger effect = lower value 0.92 | S. cerevisiae deletion strains, locus YKL101W, strain HSL1, stronger effect = lower value 0.928 | S. cerevisiae deletion strains, locus YKL193C, strain SDS22, stronger effect = lower value 0.986 | S. cerevisiae deletion strains, locus YKL203C, strain TOR2, stronger effect = lower value 0.936 | S. cerevisiae deletion strains, locus YLR133W, strain CKI1, stronger effect = lower value 0.921 | S. cerevisiae deletion strains, locus YLR403W, strain SFP1, stronger effect = lower value 0.882 | S. cerevisiae deletion strains, locus YML070W, strain DAK1, stronger effect = lower value 0.897 | S. cerevisiae deletion strains, locus YMR001C, strain CDC5, stronger effect = lower value 0.979 | S. cerevisiae deletion strains, locus YMR205C, strain PFK2 (second series), stronger effect = lower value 0.936 | S. cerevisiae deletion strains, locus YMR277W, strain FCP1, stronger effect = lower value 0.988 | S. cerevisiae deletion strains, locus YNL006W, strain LST8, stronger effect = lower value 0.986 | S. cerevisiae deletion strains, locus YNL020C, strain ARK1, stronger effect = lower value 0.902 | S. cerevisiae deletion strains, locus YNL161W, strain CBK1, stronger effect = lower value 0.987 | S. cerevisiae deletion strains, locus YNL183C, strain NPR1, stronger effect = lower value 0.949 | S. cerevisiae deletion strains, locus YNL207W, strain RIO2, stronger effect = lower value 0.98 | S. cerevisiae deletion strains, locus YNL222W, strain SSU72, stronger effect = lower value 1 | S. cerevisiae deletion strains, locus YNL307C, strain MCK1 (second series), stronger effect = lower value 0.798 | S. cerevisiae deletion strains, locus YOL078W, strain AVO1, stronger effect = lower value 0.994 | S. cerevisiae deletion strains, locus YOL136C, strain PFK27, stronger effect = lower value 0.896 | S. cerevisiae deletion strains, locus YOR061W, strain CKA2, stronger effect = lower value 0.862 | S. cerevisiae deletion strains, locus YOR119C, strain RIO1, stronger effect = lower value 0.973 | S. cerevisiae deletion strains, locus YOR231W, strain MKK1, stronger effect = lower value 0.828 | S. cerevisiae deletion strains, locus YOR329C, strain SCD5, stronger effect = lower value 0.988 | S. cerevisiae deletion strains, locus YPL031C, strain PHO85, stronger effect = lower value 0.884 | S. cerevisiae deletion strains, locus YPL153C, strain RAD53, stronger effect = lower value 0.872 | S. cerevisiae deletion strains, locus YPL204W, strain HRR25, stronger effect = lower value 0.838 | S. cerevisiae deletion strains, locus YPL209C, strain IPL1, stronger effect = lower value 0.988 | S. cerevisiae deletion strains, locus YPR025C, strain CCL1, stronger effect = lower value 0.995 | S. cerevisiae deletion strains, locus YPR106W, strain ISR1, stronger effect = lower value 0.994 | S. cerevisiae deletion strains, locus YPR111W, strain DBF20, stronger effect = lower value 0.984 | S. cerevisiae deletion strains, strain NNK1, stronger effect = lower value 1 | S. cerevisiae deletion strains, strain TSCII, stronger effect = lower value 0.982
